Hits are enriched below; roughly 2.3% of the tested compounds scored in any of these assays.
MCL1-BIM inh: inhibitors of MCL1 binding to BIM-BH3, primary screen, biochemical, fluorescence polarization. 320,000 tested, 0.68% active. inhibition, % at 10.9 µM. AID 2057, 2009. Induced myeloid leukemia cell differentiation protein Mcl-1 (Homo sapiens), Q07820. GST-MCL1 / FITC-Bim-BH3 fluorescence polarization;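 active = inhibition above the mean inhibition of all tested compounds plus 3 SD, set per campaign, cut at about 40% in these data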;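 note: 0% = DMSO wells and 100% = unlabeled Bim-BH3 peptide control; higher means more loss of mP so more displacement of Bim peptide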
Bcl-xL primary: inhibitors of human Bcl-xL, primary screen, biochemical, fluorescence polarization, HTS; GST-Bcl-xL / FITC-Bim BH3 peptide fluorescence polarization; inhibition, % at 10.9 µM; 320,000 tested, 0.7% active; AID 2129, 2009;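 active = inhibition above the mean of all tested compounds plus 3 SD, cutoff set per campaign, cut at about 30% in these data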;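 note: 0% = DMSO wells and 100% = unlabeled Bim-BH3 peptide competitor; inhibitors lower millipolarization by displacing the labeled peptide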
Target sequence (Q07817 whole entry, looked up): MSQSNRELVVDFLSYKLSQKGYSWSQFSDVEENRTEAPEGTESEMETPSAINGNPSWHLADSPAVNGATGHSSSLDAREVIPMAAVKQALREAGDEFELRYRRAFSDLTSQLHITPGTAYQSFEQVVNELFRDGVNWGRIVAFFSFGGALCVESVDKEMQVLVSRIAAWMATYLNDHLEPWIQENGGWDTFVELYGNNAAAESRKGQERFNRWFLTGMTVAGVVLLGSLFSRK
Bim-Mcl-1: inhibitors of Bim peptide binding to Mcl-1, primary screen, biochemical, bead-based flow cytometry, multiplex; Bim peptide-Mcl-1 binding; 190,000 tested, 0.1% active; AID 1009, 2008; Induced myeloid leukemia cell differentiation protein Mcl-1 (Homo sapiens), Q07820; inhibition, % at 10 µM; in the data active = inhibition above about 40%;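 note: 0% = no compound tracer wells and 100% = peptide blocker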
Mcl1-Noxa inh: Mcl-1/Noxa binding inhibitors, primary screen, biochemical, TR-FRET, 1536-well | Induced myeloid leukemia cell differentiation protein Mcl-1 (Homo sapiens), Q07820 | TR-FRET Mcl-1/Noxa peptide binding, 2 h | inhibition, % at 21.7 µM | 220,000 tested, 1.5% active | AID 1022, 2008;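 active = compounds that cut the protein-peptide binding signal by more than 50% relative to plate controls in a single-dose test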;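 note: His-tagged Mcl-1 with rhodamine Noxa BH3 peptide and terbium anti-His antibody; 0% = Mcl-1 plus Noxa peptide wells and 100% = peptide-only wells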
Mcl1 Bid PPI: Mcl-1/Bid binding inhibitors, primary screen, biochemical, TR-FRET, 1536-well; inhibition, % at 21.7 µM; TR-FRET Mcl-1/Bid-Dy647 peptide binding; 220,000 tested, 0.97% active; Induced myeloid leukemia cell differentiation protein Mcl-1 (Homo sapiens), Q07820;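 active = compounds that cut the binding signal by more than half at the single screening dose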;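 note: His-tagged Mcl-1 with europium anti-His antibody binding Bid BH3 peptide; 0% = Mcl-1 plus peptide wells and 100% = peptide-only wells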
GLD-1 TGE inh: GLD-1/TGE RNA complex disruptors, primary screen, biochemical, fluorescence polarization. purified GLD-1 + fluorescein TGE RNA. Female germline-specific tumor suppressor gld-1 (Caenorhabditis elegans), Q17339. inhibition, % at 5.96 µM. 320,000 tested, 0.44% active. AID 2280, 2010;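 active = percent inhibition above a per-plate cutoff, the plate mean of test compounds plus 3 SD, cut at about 30% in these data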;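 note: 0% = DMSO wells with GLD-1 and probe and 100% = wells lacking GLD-1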
Target sequence (Q17339 whole entry, looked up): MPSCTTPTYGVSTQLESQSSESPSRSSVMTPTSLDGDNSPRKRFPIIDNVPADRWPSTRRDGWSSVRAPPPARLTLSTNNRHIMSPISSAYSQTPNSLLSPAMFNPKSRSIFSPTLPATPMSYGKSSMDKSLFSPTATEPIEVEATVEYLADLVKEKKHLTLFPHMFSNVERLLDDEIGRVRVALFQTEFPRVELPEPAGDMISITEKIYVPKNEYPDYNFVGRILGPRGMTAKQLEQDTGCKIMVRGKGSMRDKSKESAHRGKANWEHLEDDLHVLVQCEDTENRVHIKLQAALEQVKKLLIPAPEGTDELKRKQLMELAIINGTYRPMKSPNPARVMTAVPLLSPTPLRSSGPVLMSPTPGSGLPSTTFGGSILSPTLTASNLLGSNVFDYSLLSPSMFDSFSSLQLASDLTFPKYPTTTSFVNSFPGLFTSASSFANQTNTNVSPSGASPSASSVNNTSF
BCLXL inh confirm: Bcl-xL inhibitors blocking Bim BH3 binding, confirmation, counter-screen for MCL1 inhibitor project, biochemical, fluorescence polarization; shares compounds with MCL1-BIM inh; GST-Bcl-xL / FITC-Bim BH3 peptide FP binding; inhibition, % at 10.9 µM; 1,700 tested, 54% active;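 active = inhibition above a cutoff equal to the mean inhibition of all tested compounds plus 3 SD, cut at about 30% in these data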;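 note: 0% = DMSO wells and 100% = unlabeled Bim BH3 control peptide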
MCL1 BIM confirm: inhibitors of MCL1 binding to BIM-BH3, confirmation, biochemical, fluorescence polarization, triplicate; GST-MCL1 / FITC-Bim-BH3 fluorescence polarization; shares compounds with MCL1-BIM inh; 1,700 tested, 61% active; inhibition, % at 10.9 µM;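 active = inhibition above the average of all tested compounds plus 3 SD, cut at about 40% in these data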;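 note: 0% = DMSO wells and 100% = unlabeled Bim-BH3 control peptide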
Numbers without * were called inactive; · = not tested or not shown; + = active, no number.

SMILES | MCL1-BIM inh | Bcl-xL primary | Bim-Mcl-1 | Mcl1-Noxa inh | Mcl1 Bid PPI | GLD-1 TGE inh | BCLXL inh confirm | MCL1 BIM confirm
CCOc1ccc(C2C(C#N)=C(N)SC(N)=C2C#N)cc1OC | -101 | -42 | 0 | 17 | -68 | -81 | · | ·
Cc1ccc(N(CC(=O)N(C)Cc2ccccc2)S(C)(=O)=O)cc1C | -2 | 4 | · | · | · | 10 | · | ·
Cc1ccc(C2NC(=O)NC(O)(C(F)(F)F)C2C(=O)c2cccs2)o1 (centres undefined) | 7 | 0 | -2 | 0 | -19 | 1 | · | ·
NC(=O)C[n+]1cccc2ccccc21 | + | 185* | 2 | 47 | -26 | 16 | 101* | 124*
Cc1ccc(C(=O)O)cc1-c1ccc(/C=C2/NC(=O)N(c3ccccc3)C2=O)o1 | 52* | 21 | 3 | 70* | 27 | -1 | 36* | 63*
O=C(Nc1cc(S(=O)(=O)N2CCCCC2)ccc1Oc1ccccc1)C1=COCCO1 | -5 | 2 | · | · | · | 3 | · | ·
Cc1ccc(S(=O)(=O)NCCc2ccncc2)cc1[N+](=O)[O-] | 2 | 5 | · | · | · | -2 | · | ·
O=C1C(Br)=Cc2cccc3cccc1c23 | 135* | 116* | · | 5 | -7 | 83* | 97* | 133*
COc1cccc(/C=N/NC(=O)c2cc3cc([N+](=O)[O-])ccc3s2)c1O | 45* | 10 | 6 | 68* | 84* | 8 | 20 | 90*
O=C(CSc1ccc(Cl)cc1)N1CCN(c2ccc([N+](=O)[O-])cc2Cl)CC1 | -4 | 7 | -1 | -1 | -4 | 13 | · | ·
COc1ccc(CC(=O)NCc2ccc3c(c2)cc(C)n3C)cc1OC | -1 | 3 | 1 | 7 | -46 | 6 | · | ·
O=C(COC(=O)Cc1ccc(S(=O)(=O)N2CCOCC2)s1)Nc1ccc(OC(F)F)cc1 | · | · | · | · | · | -1 | · | ·
CCOC(=O)C1CCN(C(=O)CSc2nc3ncccc3[nH]2)CC1 | 0 | 2 | · | · | · | -4 | · | ·
COc1cccc(C2=CC(c3ccc(C)cc3)n3ncnc3N2)c1 (centres undefined) | 60* | 55* | 0 | 7 | -29 | 57* | 30 | 42*
COc1ccc(-n2c(C)ccc2-c2ccccc2)cn1 | 128* | 107* | · | · | · | 89* | 89* | 108*
CC1(C)CC(=O)C2=C(C1)OC(N)=C(C#N)C2c1cc2c(cc1[N+](=O)[O-])OCO2 (centres undefined) | + | 186* | -6 | 25 | -49 | 141* | 108* | 132*
COc1ccc(N)c2c1C(=O)c1ccccc1C2=O | 23 | 16 | 11 | 32 | -92 | 14 | · | ·
Cc1ccc(-c2cc(C(=O)NCc3ccco3)c3ccccc3n2)o1 | 51* | 20 | 0 | 66* | 1 | 22 | 30* | 58*
O=C(CC1CCCCC1)NCc1ccccc1Cl | 6 | 2 | · | · | · | 5 | · | ·
Cc1cc(SCC(=O)N/N=C/c2ccc(O)c(O)c2)nc2ccccc12 | 49* | 16 | · | · | · | 3 | 47* | 74*
N#Cc1c(-c2ccco2)cc(C2CC2)nc1N | -7 | 3 | 3 | 13 | -3 | -3 | · | ·
NC(=O)c1cc2c3ccccc3ccn2c1-c1ccccc1 | 59* | 50* | · | 3 | -116 | 51* | 23 | 27
c1ccc(CC2CCN(C3=Nc4cccc5cccc3c45)CC2)cc1 | 9 | 6 | -3 | 26 | -9 | 4 | · | ·
Cc1cc(OCC(=O)N[C@@H](CSCc2ccccc2)C(=O)O)c2c(C)c(C)c(=O)oc2c1 | -2 | 10 | · | · | · | -4 | · | ·
CCc1ccc(N2CC(C(=O)OCc3nc4ccsc4c(=O)[nH]3)CC2=O)cc1 (centres undefined) | 41* | 24 | · | · | · | 17 | 33* | 49*
SMILES | MCL1-BIM inh | Bcl-xL primary | Bim-Mcl-1 | Mcl1-Noxa inh | Mcl1 Bid PPI | GLD-1 TGE inh | BCLXL inh confirm | MCL1 BIM confirm
O=C(CN1C(=O)S/C(=C\c2cc(Cl)c(O)c(Cl)c2)C1=O)Nc1ccccc1 | -72 | -49 | · | · | · | -31 | · | ·
O=C(N1CCOCC1)N1CCC(n2nnc3cc(F)ccc32)CC1 | 87* | 76* | 1 | 4 | -10 | 40* | 54* | 62*
CCOC(=O)c1cc(C#N)c(SCC(=O)c2cc(C#N)c(SC)nc2C)[nH]c1=O | 117* | 103* | 0 | 34 | -100 | 77* | 21 | 18
CCc1ccc(NC(=O)C(C)OC(=O)/C=C/c2ccc(O)c(OC)c2)cc1 (centres undefined) | · | · | · | · | · | 4 | · | ·
CCOc1ccc2nc(NC(=O)c3ccccn3)sc2c1 | 56* | -5 | · | -87 | -117 | -5 | -2 | -4
O=C(O)C1Nc2ccc(OC(F)(F)F)cc2C2C=CCC12 (centres undefined) | 106* | 48* | · | · | · | 0 | 15 | 67*
O=C(Nc1ccc2c(c1)nc1n2CCN(C2CCCCC2)C1)NC1CCCCC1 | 67* | 57* | -5 | 41 | -25 | 28 | 44* | 54*
Cc1cccc(-c2cc(C(=O)NCCCn3ccnc3)c3ccccc3n2)c1 | · | · | -2 | 5 | -27 | · | · | ·
CCc1cccc(CC)c1-n1c(SCC(=O)N2CCc3ccccc3C2)nnc1-c1cccnc1 | -23 | -16 | · | 14 | -21 | -13 | · | ·
CCOC(=O)N/N=C\c1ccc([N+](=O)[O-])o1 | 64* | 8 | 0 | 1 | -37 | 0 | 1 | 2
O=C(CC1Nc2ccccc2NC1=O)c1ccccc1 (centres undefined) | 46* | 15 | -8 | -3 | -103 | -25 | -11 | -21
O=c1[nH][nH]cc1C=NCc1cccc(C(F)(F)F)c1 | 2 | -2 | 0 | -12 | -12 | 6 | · | ·
O=c1oc2ccccc2nc1/C=C(O)/C=C\c1ccccc1 | 69* | 57* | -3 | 2 | -6 | 34* | -40 | -94
COc1ccc(NC2c3ncccc3C(=O)N2Cc2cccs2)cc1 (centres undefined) | 10 | 8 | 2 | 31 | -24 | 5 | · | ·

Compound activity deposited in PubChem by several laboratories.
